# Source: PubChem BioAssay (NCI)
# Where “and” joins values, the source holds several entries; their conditions need not be identical. Equal entries are not always repeated. The panel holds about 83,000 compounds, 20% with a hit somewhere; the sample as a whole holds those more often.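 How to read the values: 0–100, growth inhibition (40 = 60% inhibited); 0, no net growth; -100 to 0, cell death (-40 = 40% of starting cells died; -100 = all dead).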 Values without a mark were called inactive. Calls of active or inactive are those of the source. How the source made its calls: active means growth percent below 10; inactive means the rest.
# Test system: MDA-MB-468 breast
# Assay: NCI-60 one-dose screen, 48 h (100 = growth as untreated, 0 = no growth, -100 = all killed)
# Settings: 10 µM unless noted
row,SMILES,growth
1,COc1cc2nc(Sc3sc(N)nc3C)n(-c3ccc(Oc4ccccc4)cc3)c(=O)c2cc1OC,80.2%
2,O=C1/C(=C/c2ccc(Cl)cc2)CN(C(=O)C(Cl)Cl)C/C1=C\c1ccc(Cl)cc1,-59.7% (active)
3,CC(=O)C1CC(C)CCC1C(C)C (centres undefined),-8.03% (active)
4,O=C(CSc1nc2ccccc2c(=O)n1-c1ccc(Cl)cc1)N/N=C/c1ccc(N2CCCCC2)cc1,79.5%
5,CCCCCCCCNc1cccc2c1C(=O)c1ccccc1C2=O,95.4%
6,CCOC(=O)c1cnn(CC(C)O)c1NC(=O)NCc1cccc(F)c1 (centres undefined),105%
7,CCSC1=NC2C(N(CC)C(=O)N2CC)N1/N=C/C=C/c1ccccc1[N+](=O)[O-] (centres undefined),-0.585% (active)
8,COc1ccc(-c2nc(SCCC(C)C)nc(N/N=C\c3cccc([N+](=O)[O-])c3)c2C#N)cc1,12.7%
9,O=[N+]([O-])c1cccc(-c2nc3sccn3c2-c2ccnc(NCCCNS(=O)(=O)c3ccc(Cl)cc3)n2)c1,13.1%
10,CC(=O)Oc1ccc(C(OC(C)=O)OC(C)=O)cc1,109%
11,CN[C@@H](C)C(=O)N[C@H]1CCS[C@H]2CC(C)(C)[C@@H](C(=O)N[C@H]3c4ccccc4C[C@H]3OCC#CC#CCO[C@@H]3Cc4ccccc4[C@@H]3NC(=O)[C@H]3N4C(=O)[C@@H](NC(=O)[C@H](C)NC)CCS[C@H]4CC3(C)C)N2C1=O,19.3%
12,Cc1c(C(N)=O)sc2c1c(=O)n(Cc1ccccc1)c1nnc(Nc3ccccc3)n21,108%
13,Cc1cnc2nc(NN)[nH]n12,91%
14,Nc1nc(Cl)c2ncn(Cc3cc4c(cc3I)OCO4)c2n1,7.98% (active)
15,C=CCCCCCCCCC(=O)OC(C)C,97.5%
16,COC(=O)[C@H]1CCCN1C(=O)[C@H]1CCCN1C(=O)[C@@H](Cc1c[nH]c2ccccc12)NC(=S)Nc1cc(C(F)(F)F)cc(C(F)(F)F)c1,21%
17,CCCCCC[n+]1ccc(SCC(=O)n2ccc3ccccc32)c2ccccc21,4.72% (active)
18,COc1ccc(-c2nc3sc(-c4ccccc4)c(-c4ccccc4)n3c2/C=C/C(=O)c2ccccn2)cc1,60%
19,Clc1ccc(-c2c3ccc(=[N+]4CCCCC4)cc-3oc3cc(N4CCCCC4)ccc23)cc1,-87.4% (active)
20,Cc1ccc(-c2nnc(SCc3nc(N)nc(Nc4ccccc4F)n3)n2-c2ccccc2)cc1,86.5%
21,S=C(SSC(=S)N(c1ccccc1)c1ccccc1)N(c1ccccc1)c1ccccc1,107%
22,COc1cnc2c(c1)C(=O)c1c-2n(CCCNC(C)C)c(=O)c2cc([N+](=O)[O-])ccc12,-55.8% (active)
23,CC[C@H](Nc1ncnc2nc[nH]c12)c1nc2cccc(NCc3ccc(C(=O)NO)nc3)c2c(=O)n1-c1ccccc1,11.1%
24,COc1ccc(-c2nc(Cl)c3c(C)nn(-c4ccc(F)cc4)c3n2)cc1,105%
25,CC(=O)Nc1cc2c3c(cccc3c1)-c1ccccc1-2,108%
26,CCn1cc(C2=C(c3cn(C)c4ncccc34)C(=O)NC2=O)c2cccnc21,37.2%
27,O=C(CSc1nc2ccccc2[nH]1)Nc1ccc(-c2nc3ccccc3s2)c(Cl)c1,26.5%

row,SMILES,growth
1,O=C(c1ccccc1)N(CCCCl)C(=O)N(CCCCl)C(=O)c1ccccc1,94.2%
2,CC(C)CCC[C@@H](C)[C@H]1CC[C@H]2[C@@H]3CC=C4C[C@@H](C(C(=O)O)C(=O)O)CC[C@]4(C)[C@H]3CC[C@]12C,-32% (active)
3,C#CCOc1ccc(C2=NN(C)C3N=C(Cl)c4ncn(C)c4N23)cc1OCC#C (centres undefined),86.3%
4,O=C1C=CC(=O)N1c1ccc(O)cc1,88.9%
5,COC(=O)c1c(C)nc(C)c2c1C(=O)C(Br)=C(NCc1ccccc1)C2=O,-21.3% (active)
6,COc1cc2c(c(OC)c1OC)-c1ccc(N)c(=O)cc1[C@@H](NC(C)=O)CC2,0.226% (active)
7,COc1ccc2c(c1)C/C(=C\c1cc(-c3cc(OC)c(OC)c(OC)c3)n[nH]1)C2=O,68.8%
8,COC(=O)[C@]12CC[C@@H](C)[C@H](C)[C@@H]1C1=CC[C@@H]3[C@@]4(C)C(C=O)=C[C@@](C)(COC(=O)c5ccco5)[C@@H]4C(=O)C[C@@]3(C)[C@]1(C)CC2,9.8% (active)
9,CCOC(=O)CSc1ncnc2c1c(-c1ccccc1)c(-c1ccccc1)n2-c1ccc(C)cc1,51.9%
10,CCOc1ccc(/C=N\N=C\c2ccc(OCC)cc2)cc1,77%
11,COc1ccc(-c2nc3ccccn3c2/C=C/C(=O)c2cc(OC)c(OC)c(OC)c2)cc1OC,8.94% (active)
12,OCCOc1c(Cl)cc(Cl)cc1Cl,127%
13,Oc1[nH]c2ccccc2c1/C=c1/ccc2c(c1)N=C(c1ccc(C(F)(F)F)cc1)N=2,43.6%
14,CN[C@]12CC3(C=CC(=O)C=C3)O[C@@]1(Cc1ccc(OC)cc1)N(C)C(=O)N2,36.4%
15,O=c1cc(/C=N\Nc2nc(-c3ccc(Cl)cc3Cl)cs2)c2cc(Cl)ccc2o1,102%
16,Cc1nn(-c2ccccc2)c(Cl)c1C(CC(=O)c1ccc(Cl)cc1)CC(=O)c1ccc(Cl)cc1,87.7%
17,COc1ccc(NC(=O)c2sc3nc4c(cc3c2N)C(O)CCC4)cc1 (centres undefined),92.2%
18,NS(=O)(=O)c1ccc(Nc2nc(N/N=C/c3ccc(F)cc3)nc(Nc3ccccc3)n2)cc1,54.1%
19,C#CCOc1ccc2ncnc(N3CCN(C(=O)CCl)CC3)c2c1,-9.23% [8.25 µM] (active)
20,CCCCOc1c(N)cccc1C(=O)OCCN(CC)CC,112%
21,CC(=O)Oc1csc(N(C(C)=O)c2cc(C(=O)O)cc(C(=O)O)c2)n1,95.2%
22,O=C(Nc1ccccc1)Oc1ccccc1-c1ccccc1,101%
23,c1ccc(CCNc2c3ccccc3nc3ccccc23)cc1,-11.4% (active)
24,COc1cc(CNCCN2C(=O)c3ccc4c5c(ccc(c35)C2=O)C(=O)N(CCNCc2cc(OC)c(OC)c(OC)c2)C4=O)cc(OC)c1OC,-91.6% (active)
25,C/C=C/[C@@H]1C=C[C@@H]2C[C@H](C)CC[C@H]2[C@]1(C)/C(O)=C1/C(=O)[C@H](CO)N(C)C1=O,65.5%
26,O=C1Nc2cc(Cl)ccc2/C1=C\c1ccc(OCc2ccccc2)cc1,98.5%
27,CCOC(=O)c1[nH]cc2c1CCc1sc(Nc3ccccn3)nc1-2,46.9%

row,SMILES,growth
1,COc1cc(C2CC(c3ccc4c(c3)OCO4)=NN2C=O)cc(OC)c1OC (centres undefined),-12.7% (active)
2,Nc1ccc(N)c2c1C(=O)c1cccc([N+](=O)[O-])c1C2=O,54.8%
3,CSc1nc(NCCO)c(C#N)c(-c2cccc(N)c2)n1,116%
4,COc1ccc(/C=C2\Oc3cc(OCCCN4CCCC4)ccc3C2=O)cc1,74.1%
5,c1cc2ccc3cc2cc1CNCCN1CCNCc2ccc4ccc(cc4c2)CNCCN(CCNC3)CCNCc2ccc3ccc(cc3c2)CNCC1,-45.2% (active)
6,COc1ccc(C2c3ccccc3NC(=O)N2C2CCN(C)CC2)c(OC)c1 (centres undefined),88.3%
7,COc1ccc(OC)c(Nc2nc(-c3c(C)nc4sccn34)cs2)c1,24.5%
8,IP(CCCCCCCCCCSc1n(Cc2ccc3ccccc3c2)c(-c2ccccc2)c(-c2ccccc2)[n+]1Cc1ccc2ccccc2c1)(c1ccccc1)(c1ccccc1)c1ccccc1,-75.3% (active)
9,Cn1cc(C(=O)c2nc(-c3c[nH]c4ccc(Br)cc34)no2)c2cc(F)ccc21,108%
10,O=C(Nc1nc2ccc(OC(F)(F)F)cc2s1)c1ccc(F)cc1,21.1%
11,CCC(=O)Nc1nnc(Cc2ccc(OC)c(OC)c2)s1,-2.42% (active)
12,C=C1C(=O)O[C@H]2[C@H]1CC/C(COC(=O)/C=C\C(=O)NCc1ccc(Cn3c(=O)sn(-c4ccc(Cl)cc4)c3=O)cc1)=C\CC[C@@]1(C)O[C@@H]21,-83.5% (active)
13,CCCCSc1ccc2nc(-c3ccc(OCCCN=C(N)N)cc3)cn2c1,35.6%
14,Cc1c(Cl)cc(Cl)c(N)c1Cl,111%
15,Cc1cc(NS(=O)(=O)c2ccc(N=Nc3cc(N=Nc4ccc(S(=O)(=O)Nc5cc(C)nc(C)n5)cc4)c4c(NC(=O)C(Cl)Cl)cccc4c3OC(=O)C(Cl)Cl)cc2)nc(C)n1 (tested in a mixture with another compound),103% and 78.5%
16,C/C(=N/NC(N)=S)C(=O)O,39.2%
17,CN(C)CCCNC(=O)c1cncnc1Nc1ccc2c(ccn2Cc2cccc(F)c2)c1,52.6%
18,CCCCC(N)(C(=O)O)C1CCCC1 (centres undefined),107%
19,COC(=O)c1cc(Cl)cc([N+](=O)[O-])c1O,95.3%
20,Cn1cnc2c1c(=O)n(CCC(=O)Nc1ccc(F)cc1)c(=O)n2C,113%
21,O=C(CCl)n1nnnc1Cc1ccccc1,101%
22,CCOC(=O)c1c2c(n(-c3ccc(C#N)cc3)c1-c1ccccc1)C=CCC2,88.9%
23,NNC(=O)c1ccc(C(=O)NN)cc1,102%
24,CC(=O)c1nn(-c2ccccc2)c(=Nc2ccccc2)cc1C,91.9%
25,CCNc1cc(-c2cccc(OC(F)(F)F)c2)nc2ccc(N3CCCC3)cc12,-34.9% (active)
